High-throughput results: PubChem BioAssay, National Center for Advancing Translational Sciences (NCATS)
p53null 32C tox: kills p53 null cells at the permissive temperature; H1299-neo p53 null cells, ATP luminescence, 24 h, 32C; Potency, µM (titrated, usually from 46.1 µM), without a hit: at the top dose activity change, negative = cytotoxicity, hits mostly cytotoxic; hit rate 0.62% among 55,000; AID 903;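 also: potency is read from the fitted curve at half-maximal effect; 0% = DMSO only and -100% = full killing by 100 µM tamoxifen; nearly all actives have a fitted effect of over 55% in size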
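Cytotoxicity: H1299-neo (no p53), 32C, 24 h treatment. Concentrations up to 46 uM. Readout cellular ATP, luminescence. Normalization to DMSO basal and tamoxifen 100 uM maximal kill.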
p53null 39C kill: kills p53 null cells at the nonpermissive temperature | H1299 p53-null (neo) cells, 39C, ATPlite viability, 24 h | Potency, µM (top dose mostly 46.1 µM), for inactives: at the top dose activity, negative = cell killing, hits mostly cytotoxic | hit rate 0.97% among 55,000;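 also: potency is read from the fitted curve at half-maximal effect; 0% = DMSO only and -100% = full killing by 100 µM tamoxifen; nearly all actives have a fitted effect of over 50% in size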
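H1299 lung cancer cells, p53-null (H1299-neo) or expressing p53 A138V (H1299-p53A138V), were plated overnight at 37C, then exposed to compounds at up to 46 uM for 24 hr at 39C. Viability was read by ATP-based luminescence.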
PMP22 txn: modulates PMP22 transcription in S16 Schwann cells; S16 Pmp22-F2sN Schwann cells, FLuc/NLuc coincidence luminescence, 24 h; Potency, µM (highest dose often 57.5 µM), for inactives: top-dose activity change, negative = inhibition, usual class: inhibitors; hit rate 2% among 43,000; active = clear falling dose curves in both reporters; inconclusive = both reporters move, but less clearly or upward; inactive = either reporter flat; the % is the NLuc reporter signal; also: potency is read from the fitted curve at half-maximal effect; % is scaled to controls: 0 for no effect and ±100 for the full control effect
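qHTS, 1536-well. Cells seeded, compounds added by pin tool, 24 h 37C. Nano-Glo reagent 1 (lysis/FLuc), 10 min RT, read; Stop&Glo, 10 min RT, read NLuc.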
OvCa metastasis: blocks SKOV3ip1 adhesion and invasion in omental model | SKOV3ip1-GFP adhesion/invasion on 3D omental model, fluorescence | Potency, µM (series often up to 45.8 µM), for the others: at the highest dose activity change, negative = inhibition, actives largely listed as inhibitors | hit rate 0.1% among 46,000 | AID 1963576;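 also: potency is read from the fitted curve at half-maximal effect; plate controls were DMSO wells for no effect and tomatine positive control wells for full effect; nearly all actives have a fitted effect of over 65% in size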
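Adhesion/invasion was scored as fixed GFP-labeled SKOV3ip1 cell counts (488/509 nm), normalized to DMSO and tomatine controls. Cancer cells in serum-free medium, with four compound doses (0.36-46 umol/L), sat 2 hr at RT then 16 hr at 37 C on a 48 hr fibroblast/mesothelial/ECM culture.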
mTORC1 inh: inhibitors of mTORC1 signaling in Tsc2-/- p53-/- MEF cells; Tsc2-/- p53-/- MEF, phospho-rpS6 immunofluorescence/PI, 24 h; Potency, µM (doses to about 38.3 µM), for the others: at the top dose activity change, negative = inhibition, most hits filed as inhibitors; hit rate 0.78% among 44,000; AID 493208;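 also: potency is read from the fitted curve at half-maximal effect; plate controls were DMSO for no effect and rapamycin for full effect; nearly all actives have a fitted effect of over 50% in size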
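Read-out: phospho-S6 Alexa-488 intensity over PI intensity per well, scored as % active cells using thresholds from rapamycin (7.5 nM) and DMSO controls. Tsc2-/-, p53-/- MEFs exposed to compound for 24 h; PI cell count recorded as viability.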
S16 F2sN tox: S16 Schwann cell cytotoxicity; Potency, µM (titrated, usually from 57.5 µM), for inactives: at the highest dose activity change, negative = cytotoxicity, usual class: cytotoxic; hit rate 0.48% among 43,000; AID 1508642; S16 Pmp22-F2sN Schwann cells (luciferase reporters placed in the Pmp22 gene) viability, CellTiter-Glo, 24 h; also: potency is read from the fitted curve at half-maximal effect; % is scaled to controls: 0 for no effect and ±100 for the full control effect; nearly all actives have a fitted effect of over 65% in size
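CellTiter-Glo counter-screen, qHTS, 1536-well. Cells: S16(c9) Pmp22-F2sN, 500-1,000/well in DMEM + 10% FBS. Cpd 23 nL pin transfer, 24 h, 37C/5% CO2. Read: luminescence, CCD imager.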
NLuc saturating: inhibits NanoLuc at saturating substrate, PMP22 counter-screen. shares compounds with PMP22 txn. Potency, µM (doses to about 57.5 µM), inactives show at the highest dose activity change, negative = inhibition, hits mostly inhibitors. hit rate 4% among 690. Secreted NLuc enzyme (filtered S16 cell medium), Nano-Glo luminescence; also: potency is read from the fitted curve at half-maximal effect; % is scaled to controls: 0 for no effect and ±100 for the full control effect
NLuc Km ctr: NanoLuc inhibition at Km substrate, PMP22 artifact check; hit rate 5% among 690; shares compounds with PMP22 txn; Potency, µM (series often up to 57.5 µM), for the others: at the highest dose activity change, negative = inhibition, usual class: inhibitors; secreted NLuc enzyme, coelenterazine luminescence, Km conditions; also: potency is read from the fitted curve at half-maximal effect; % is scaled to controls: 0 for no effect and ±100 for the full control effect
FLuc counter: firefly luciferase enzyme inhibition artifact for PMP22 screen. purified P. pyralis FLuc, luminescence, 10 min. AID 1508640. 690 tested, under 10 active. shares compounds with PMP22 txn. Potency, µM (top dose mostly 57.5 µM), for the others: at the top dose activity, negative = inhibition, most hits filed as inhibitors; also: % of control where 0% means no effect
Target sequence (P08659 whole entry, looked up): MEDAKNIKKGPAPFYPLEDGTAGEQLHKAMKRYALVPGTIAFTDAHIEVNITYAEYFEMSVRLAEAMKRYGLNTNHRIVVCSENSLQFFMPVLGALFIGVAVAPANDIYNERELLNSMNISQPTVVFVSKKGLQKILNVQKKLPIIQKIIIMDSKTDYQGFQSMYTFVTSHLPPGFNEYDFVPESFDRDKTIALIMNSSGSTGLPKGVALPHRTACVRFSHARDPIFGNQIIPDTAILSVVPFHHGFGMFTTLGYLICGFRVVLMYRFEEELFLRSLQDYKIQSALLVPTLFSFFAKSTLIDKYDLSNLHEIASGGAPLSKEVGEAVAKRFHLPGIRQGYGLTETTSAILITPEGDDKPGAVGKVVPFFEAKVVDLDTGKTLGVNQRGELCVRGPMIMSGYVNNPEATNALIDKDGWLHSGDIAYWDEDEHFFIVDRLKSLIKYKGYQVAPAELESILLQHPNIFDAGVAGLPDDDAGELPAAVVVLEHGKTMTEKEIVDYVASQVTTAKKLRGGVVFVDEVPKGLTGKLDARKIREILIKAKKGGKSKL
S16 F2sN tox cnf: S16 Schwann cell cytotoxicity, confirmatory; S16 Schwann cells viability, CellTiter-Glo ATP luminescence, 24 h; AID 1508641; shares compounds with PMP22 txn; Potency, µM (titrated, usually from 57.5 µM), for the others: at the highest dose activity change, negative = viability loss, hits mostly cytotoxic; hit rate 7% among 690; also: potency is read from the fitted curve at half-maximal effect; % is scaled to controls: 0 for no effect and ±100 for the full control effect
PMP22 txn cnf: PMP22 transcription modulation, confirmatory | hit rate 22% among 690 | S16 Schwann cells Pmp22-F2sN, dual luciferase, 24 h | AID 1508646 | shares compounds with PMP22 txn | Potency, µM (top dose mostly 57.5 µM), for the others: at the highest dose activity change, negative = inhibition, usual class: inhibitors; active = clear falling dose curves in both reporters; inconclusive = both reporters move, but less clearly or upward; inactive = either reporter flat; the % is the FLuc reporter signal; also: potency is read from the fitted curve at half-maximal effect
Active calls of the source: *. In the library only some 3.1% were active in any assay of this set; here they are far more common. Unless noted, calls follow the shape of the dose curve; as a rule, active = well fitted curve in the direction sought with a large enough effect; inconclusive = small, poorly fitted or top-dose-only effect, or another doubt; inactive = no such curve, though single readings can be large; an effect the other way counts as inactive or inconclusive.

How did Cc1c(Cn2c(C)nc3c(C(=O)O)cc(N4CCOCC4)cc32)cccc1C(F)(F)F do in these assays?
OvCa metastasis: 15.8%

How did CCOC(=O)c1c(C)oc2nc(C)nc(NCCc3ccc(OCC)cc3)c12 do in these assays?
p53null 32C tox: -4.4%; p53null 39C kill: 10.0%; PMP22 txn: 14.2µM*; OvCa metastasis: -23.3%; mTORC1 inh: 5.7%; S16 F2sN tox: -26.6%; NLuc saturating: inconclusive; NLuc Km ctr: inconclusive; FLuc counter: -10.1%; S16 F2sN tox cnf: -11.4%; PMP22 txn cnf: inconclusive

What do the screens show for `CCc1nnc(SCC(=O)N(C)c2ccccc2)c2cc3sccc3n12`?
p53null 32C tox: -1.1%; p53null 39C kill: -10.8%; PMP22 txn: 12.9µM*; OvCa metastasis: -8.4%; mTORC1 inh: 0.6%; S16 F2sN tox: inconclusive; NLuc saturating: inconclusive; NLuc Km ctr: inconclusive; FLuc counter: -11.6%; S16 F2sN tox cnf: -13.4%; PMP22 txn cnf: inconclusive

Results for CC[C@@]1(O)C[C@H](O[C@H]2C[C@H](N(C)C)[C@H](O[C@H]3C[C@H](O)[C@H](O[C@H]4CCC(=O)[C@H](C)O4)[C@H](C)O3)[C@H](C)O2)c2c(cc3c(c2O)C(=O)c2c(O)cccc2C3=O)[C@@H]1C(=O)OC ?
OvCa metastasis: 5.8%

What do the screens show for `COc1ccc(N2CCN(c3c4c(nc5nncn35)CCC4)CC2)cc1`?
p53null 32C tox: -3.8%; p53null 39C kill: -13.6%; PMP22 txn: 13.4µM*; OvCa metastasis: 2.5%; mTORC1 inh: inconclusive; S16 F2sN tox: -25.6%; NLuc saturating: inconclusive; NLuc Km ctr: 0.0%; FLuc counter: -7.6%; S16 F2sN tox cnf: -8.3%; PMP22 txn cnf: inconclusive

What do the screens show for `COc1cc2c(cc1OC)C(COc1ccc3c(C)cc(=O)oc3c1)N(C(=O)c1ccc(C)cc1)CC2` (stereo not given)?
p53null 32C tox: 9.7%; p53null 39C kill: 6.2%; PMP22 txn: inconclusive; OvCa metastasis: 10.2%; mTORC1 inh: -9.3%; S16 F2sN tox: inconclusive; NLuc saturating: -11.2%; NLuc Km ctr: 1.3%; FLuc counter: 1.5%; S16 F2sN tox cnf: 0.2%; PMP22 txn cnf: inconclusive
